Measurements from PubChem BioAssay.
“And” between values parts separate entries of the source, which are not always exact repeats. Equal values may be shown once. The source made the active and inactive calls. Unless noted, no stated cut-off is given here; in the data, active means inhibition above about 80%; inactive means the rest.

Assays:
[1] = LFS_MB_P medulloblastoma growth inhibition, cell-based, chromothripsis tumors, cisplatin or BGB combos (AID 1671449); settings: LFS_MB_P medulloblastoma cells;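 further: cells exposed for 96 hours; 0% = vehicle DMSO and 100% = killing by high DMSO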
[2] = growth inhibition of BT084 medulloblastoma cells, cell-based, ICGC_MB145, cisplatin and BGB IC40 combos (AID 1671461); settings: drug combinations, stronger effect = higher value;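 further: cells exposed to drugs for 96 hours; 0% = vehicle DMSO and 100% = high DMSO full killing control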
[3] = HDN33 neuroblastoma growth inhibition, cell-based, chromothripsis tumors, cisplatin or BGB combos (AID 1671450); settings: HDN33 neuroblastoma cells, stronger effect = higher value;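 further: cells exposed to compound for four days; 0% = vehicle DMSO and 100% = cell killing by high DMSO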
[4] = ICB984 medulloblastoma cell growth inhibition, synergistic combos for chromothripsis tumors, cisplatin or BGB combos (AID 1671451; call rule not given here;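 further: cells exposed for 96 hours before readout; 0% = vehicle DMSO and 100% = killing by high DMSO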); settings: ICB984 medulloblastoma cells, drug combinations, stronger effect = higher value
[5] = LFS_MB_1R medulloblastoma cell growth inhibition, synergistic combos for chromothripsis tumors, cisplatin or BGB combos (AID 1671452); settings: LFS_MB_1R medulloblastoma cells, stronger effect = higher value;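 further: cells exposed for 96 hours before readout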
[6] = HTB85 osteosarcoma cell growth inhibition, synergistic combos for chromothripsis tumors, BGB or cisplatin IC20 combos (AID 1671453); settings: HTB85 osteosarcoma cells, drug combinations, stronger effect = higher value;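 further: cells exposed for 96 hours before readout; 0% = vehicle DMSO and 100% = high DMSO killing control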
[7] = CRL2098 osteosarcoma cell growth inhibition, synergistic combos for chromothripsis tumors, BGB or cisplatin IC20 combos (AID 1671454); settings: CRL2098 osteosarcoma cells, drug combinations, stronger effect = higher value;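 further: cells exposed for 96 h before readout; 0% = vehicle DMSO and 100% = killing by high DMSO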
[8] = HD-MB03 medulloblastoma cell growth inhibition, synergistic combos for chromothripsis tumors, BGB or cisplatin IC20 combos (AID 1671455; in the data active means inhibition above about 83%;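 further: 0% = vehicle DMSO and 100% = high DMSO as cytotoxic control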); settings: HD-MB03 medulloblastoma cells, stronger effect = higher value
[9] = UWB1.289 ovarian carcinoma cell growth inhibition, synergistic combos for chromothripsis tumors, BGB or cisplatin combos (AID 1671456); settings: UWB1.289 ovarian carcinoma cells, stronger effect = higher value;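 further: cells exposed to compound for four days; 0% = vehicle DMSO and 100% = killing by high DMSO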
[10] = LFS_MB_2R medulloblastoma cell growth inhibition, synergistic combos for chromothripsis tumors, cisplatin combos (AID 1671457); settings: LFS_MB_2R medulloblastoma cells, stronger effect = higher value;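 further: cells exposed to compound for four days before readout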
[11] = MDA-MB-436 breast carcinoma cell growth inhibition, synergistic combos for chromothripsis tumors, BGB or cisplatin combos (AID 1671458; call rule not given here;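 further: cells exposed for 96 hours; 0% = vehicle DMSO and 100% = killing by high DMSO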); settings: MDA-MB-436 breast carcinoma growth inhibition, drug combinations, stronger effect = higher value
[12] = UWB1.289_BRCA1 ovarian cancer growth, cell-based, BGB or cisplatin combinations (AID 1671459); settings: UWB1.289 BRCA1 ovarian carcinoma, drug combinations, stronger effect = higher value
[13] = human astrocyte viability loss, single and combined drugs, cytotoxicity control for chromothriptic childhood tumor combination screen, cell-based, BGB or cisplatin IC20 combos (AID 1671460); settings: Human astrocytes, drug combinations, stronger effect = higher value;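 further: cells exposed to compounds for 96 hours before viability readout; 0% = vehicle and 100% = killing control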
[14] = growth inhibition of RCMB18 medulloblastoma cells, cell-based, cisplatin and BGB IC40 combos (AID 1671462); settings: stronger effect = higher value;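 further: cells exposed to compound for four days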
[15] = growth inhibition of CRL1545 osteosarcoma cells, cell-based, cisplatin and BGB IC20 combos (AID 1671464); settings: stronger effect = higher value;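 further: cells exposed to compound for 96 hours before readout; 0% = vehicle DMSO and 100% = high DMSO killing control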
[16] = measured here: combination with BGB IC40, at 0.05 µM
[17] = measured here: with BGB IC20 combination, at 0.5 µM
[18] = measured here: with cisplatin IC20 combination, at 0.5 µM
[19] = measured here: combination with cisplatin, at 0.5 µM
[20] = measured here: combination with cisplatin, at 5 µM

## CCc1c2c(nc3ccc(OC(=O)N4CCC(N5CCCCC5)CC4)cc13)-c1cc3c(c(=O)n1C2)COC(=O)C3(O)CC (stereo not given)
[1]; [16]
  inhibition: -19.5% and -4.73% and -44.6%
[2]; at 0.5 µM
  inhibition: -22.5% (inactive) and 1.41% (inactive) and -20.7% (inactive)

## CCCCCCCCCC(=O)N[C@@H](Cc1c[nH]c2ccccc12)C(=O)N[C@@H](CC(N)=O)C(=O)N[C@@H](CC(=O)O)C(=O)NC1C(=O)NCC(=O)N[C@@H](CCCN)C(=O)N[C@@H](CC(=O)O)C(=O)N[C@H](C)C(=O)N[C@@H](CC(=O)O)C(=O)NCC(=O)N[C@H](CO)C(=O)N[C@@H](C(C)CC(=O)O)C(=O)N[C@@H](CC(=O)c2ccccc2N)C(=O)OC1C (stereo not given in full)
[1]; at 0.5 µM, stronger effect = higher value
  inhibition: -27.6% (inactive) and -32.6% (inactive)
[1]; measured here: combination with BGB IC20, at 0.005 µM
  inhibition: 1.22% and 8.36%
[1]; measured here: combination with BGB IC40, at 0.005 µM
  inhibition: -33.3% and -6.15%
[1]; [16]
  inhibition: -27.1% and -21.6%
[1]; measured here: combination with cisplatin, at 0.5 µM, stronger effect = higher value
  inhibition: -42.5% and -64.3%
[1]; measured here: combination with cisplatin, at 5 µM, stronger effect = higher value
  inhibition: -23.7% and -0.57%
[3]; BGB combo, at 5 µM
  inhibition: -9.1% and -17.9%
[3]; at 0.5 µM
  inhibition: -7.65% (inactive) and -14% (inactive)
[3]; cisplatin combo, at 5 µM
  inhibition: 17.9% and -21%
[3]; [17]
  inhibition: -19% and -14.2%
[3]; [18]
  inhibition: 5.61% and -17.4%
[3]; single agent, at 5 µM
  inhibition: 5.14% and 4.37%
[4]; BGB IC20 combo, at 0.005 µM
  inhibition: -14.8% and 0.272%
[4]; BGB IC40 combo, at 0.005 µM
  inhibition: -10.2% and -12.9%
[4]; BGB IC40 combo, at 0.05 µM
  inhibition: -9.03% and -26.8%
[4]; at 0.5 µM
  inhibition: -38.5% (inactive) and -18.4% (inactive)
[4]; cisplatin combo, at 0.05 µM
  inhibition: -12.1% and -31.4%
[4]; cisplatin combo, at 0.5 µM
  inhibition: -42.4% and -16.6%
[4]; cisplatin combo, at 5 µM
  inhibition: -27.4% and -22.6%
[4]; measured here: 5 uM single agent, at 5 µM
  inhibition: -18.7% and 2.31%
[5]; at 0.5 µM
  inhibition: -6.57% (inactive) and -6.58% (inactive)
[5]; [16]
  inhibition: -2.79% and -15.2%
[5]; [19]
  inhibition: 7.06% and -22.9%
[5]; [20]
  inhibition: -14.1% and 4.93%
[6]; at 0.5 µM
  inhibition: -0.19% (inactive) and -22.1% (inactive)
[6]; measured here: with BGB IC20, at 0.5 µM
  inhibition: 1.21% and -18.4%
[6]; measured here: with BGB IC20, at 5 µM
  inhibition: 41% and -9.81%
[6]; measured here: with cisplatin IC20, at 0.5 µM
  inhibition: -11.7% and -35.1%
[6]; measured here: with cisplatin IC20, at 5 µM
  inhibition: -35% and -23.5%
[6]; single agent, at 5 µM
  inhibition: -14.9% and -5.13%
[7]; at 0.5 µM
  inhibition: -34.4% (inactive) and -31.7% (inactive)
[7]; measured here: combination with BGB at IC20, at 0.5 µM
  inhibition: -39.7% and -27.2%
[7]; measured here: combination with cisplatin at IC20, at 0.5 µM
  inhibition: -14% and -62.4%
[8]; at 0.5 µM
  inhibition: -9.94% (inactive) and -8.88% (inactive)
[8]; measured here: combo with BGB at IC20, at 0.5 µM
  inhibition: -6.42% and -16.2%
[8]; measured here: combo with cisplatin at IC20, at 0.5 µM
  inhibition: -14.7% and -5.25%
[9]; at 0.5 µM
  inhibition: 10.2% (inactive) and 12.2% (inactive)
[9]; measured here: inhibition with BGB combination, at 0.05 µM
  inhibition: -9.69% and -2.7%
[9]; measured here: inhibition with cisplatin combination, at 0.05 µM
  inhibition: -15.8% and -25.8%
[10]; at 0.5 µM
  inhibition: -23.5% (inactive) and -6.81% (inactive)
[10]; [19]
  inhibition: -31.3% and -1.96%
[10]; [20]
  inhibition: -80.2% and 9.2%
[11]; at 0.5 µM
  inhibition: -16.9% (inactive) and 1.2% (inactive)
[11]; measured here: BGB combination, at 0.5 µM
  inhibition: -8.45% and 11.2%
[11]; measured here: BGB combination, at 5 µM
  inhibition: -21.2% and 5.73%
[11]; measured here: cisplatin combination, at 0.5 µM
  inhibition: -33.4% and -3.35%
[11]; measured here: cisplatin combination, at 5 µM
  inhibition: -35% and -1.3%
[12]; BGB combination, concentration series, at 5 µM
  inhibition: 0.446% and -9.8%
[12]; at 0.5 µM
  inhibition: -0.18% (inactive) and -1.59% (inactive)
[12]; cisplatin combination, concentration series, at 5 µM
  inhibition: 29.6% and 3.48%
[13]; at 0.5 µM
  inhibition: -6.51% (inactive) and -21.5% (inactive)
[13]; measured here: combo with BGB IC20, at 0.5 µM
  inhibition: -8.41% and -24.6%
[13]; measured here: combo with cisplatin IC20, at 0.5 µM
  inhibition: -7.76% and -27.2%
[2]; at 0.5 µM
  inhibition: -50.8% (inactive) and -0.72% (inactive)
[2]; cisplatin combination, at 0.5 µM
  inhibition: -32.6% and -11.3%
[2]; cisplatin combination, at 5 µM
  inhibition: -30.3% and -7.6%
[2]; measured here: BGB IC40 combination 0.05 uM, at 0.05 µM
  inhibition: -7.72% and 14.6%
[2]; single agent, at 5 µM
  inhibition: -22.5% and -17.6%
[14]; at 0.5 µM
  inhibition: -14.5% (inactive) and -23% (inactive)
[14]; cisplatin combo, at 5 µM
  inhibition: -29.9% and -45.9%
[14]; measured here: BGB IC40 combination, at 0.05 µM
  inhibition: -12.3% and 4.76%
[14]; [19]
  inhibition: -0.362% and -63.9%
[14]; single agent, at 5 µM
  inhibition: -26.6% and -8.51%
[15]; at 0.5 µM
  inhibition: 12.4% (inactive) and 0.47% (inactive)
[15]; [17]
  inhibition: 12.1% and 6.43%
[15]; [18]
  inhibition: 10.6% and -4.18%
[15]; single agent, at 0.05 µM
  inhibition: -15.3% and 8.61%
[15]; single agent, at 5 µM
  inhibition: 20.8% and -15.6%
